Laboratory results from PubChem BioAssay (EPA / NIEHS).
Results filed as inconclusive are left out. Activity calls are given as the source filed them. The calls were made as follows, unless noted: active = hit-call score of the fitted dose curve at least 0.9, where 1 is the maximum; inactive = score below 0.9.

Legend:
[1] = biological target: human RAR-related Orphan Receptor gamma (RORg), RORC (gene 6097) (UniProt P51449); assay: ATG_RORg_TRANS: Attagene TRANS-FACTORIAL HepG2 Assay for human RAR-related Orphan Receptor gamma (RORg) (AID 2283011; active = hit-call score of the fitted dose curve at least 0.9, where 1 is the maximum)
Chain of human RAR-related Orphan Receptor gamma (RORg), RORC (gene 6097) (P51449 whole entry, looked up, the tested form may be a part): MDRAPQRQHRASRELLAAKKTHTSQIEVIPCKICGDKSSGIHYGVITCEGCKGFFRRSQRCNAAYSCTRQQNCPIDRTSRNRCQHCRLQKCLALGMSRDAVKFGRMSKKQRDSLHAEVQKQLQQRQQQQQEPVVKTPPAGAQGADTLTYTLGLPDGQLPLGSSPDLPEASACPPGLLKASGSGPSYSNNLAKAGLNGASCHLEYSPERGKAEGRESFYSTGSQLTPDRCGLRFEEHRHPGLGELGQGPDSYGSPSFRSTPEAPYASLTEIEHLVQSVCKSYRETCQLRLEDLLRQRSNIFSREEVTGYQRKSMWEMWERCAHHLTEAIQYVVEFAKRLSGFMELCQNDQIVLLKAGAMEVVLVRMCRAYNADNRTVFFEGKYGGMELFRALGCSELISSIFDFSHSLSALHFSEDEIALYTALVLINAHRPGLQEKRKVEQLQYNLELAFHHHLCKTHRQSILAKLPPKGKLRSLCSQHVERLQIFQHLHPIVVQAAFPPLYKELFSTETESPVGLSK
How it was run: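 Readout: reporter transcript induction (RT-PCR, fluorescent primer extension, capillary electrophoresis) after 24 h compound exposure of transiently transfected HepG2 cells carrying a RORg-Gal4 chimera and GAL4-UAS reporters; DMSO served as baseline, with increasing signal fitted.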

[2] = biological target: human Retinoid X Receptor beta (RXRb), RXRB (gene 6257) (UniProt P28702); assay: ATG_RXRb_TRANS: Attagene TRANS-FACTORIAL HepG2 Assay for human Retinoid X Receptor beta (RXRb) (AID 2283013; active = hit-call score of the fitted dose curve at least 0.9, where 1 is the maximum)
Chain of human Retinoid X Receptor beta (RXRb), RXRB (gene 6257) (P28702 whole entry, looked up, the tested form may be a part): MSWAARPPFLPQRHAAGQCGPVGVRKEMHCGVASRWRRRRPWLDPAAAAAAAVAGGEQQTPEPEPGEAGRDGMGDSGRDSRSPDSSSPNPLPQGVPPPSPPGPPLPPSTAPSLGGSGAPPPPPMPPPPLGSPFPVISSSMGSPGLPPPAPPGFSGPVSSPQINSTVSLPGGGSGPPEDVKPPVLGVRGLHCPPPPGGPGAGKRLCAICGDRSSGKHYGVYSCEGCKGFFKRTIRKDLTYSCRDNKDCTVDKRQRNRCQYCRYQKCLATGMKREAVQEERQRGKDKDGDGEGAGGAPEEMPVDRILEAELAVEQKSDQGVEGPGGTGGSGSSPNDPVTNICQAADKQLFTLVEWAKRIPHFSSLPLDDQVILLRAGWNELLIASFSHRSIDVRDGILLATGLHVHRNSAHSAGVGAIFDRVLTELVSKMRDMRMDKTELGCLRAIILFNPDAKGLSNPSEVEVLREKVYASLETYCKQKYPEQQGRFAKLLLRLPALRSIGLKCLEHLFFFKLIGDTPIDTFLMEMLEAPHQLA
How it was run: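 Transfect HepG2 with GAL4-UAS multi-reporter constructs (chimeric NR-Gal4, TRANS format); dose compound 24 h; isolate RNA, RT-PCR, FAM primer extension, HpaI digest; quantify by capillary electrophoresis; positive direction vs DMSO.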

[3] = read-out: E-selectin (Homo sapiens) (UniProt P16581); assay: BSK_3C_Eselectin: BioMAP Diversity Plus: 3C Assay for Eselectin Biomarker Activity (AID 2283015); settings: primary human endothelial cells (HUVEC); actives raise or lower the signal
How it was run: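 Primary human umbilical vein endothelial cells (3C system) were dosed with chemical and cell-surface E-selectin measured by ELISA 24 h later. Bidirectional curve fitting used DMSO as negative control and baseline.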

[4] = read-out: Interleukin-1 alpha (IL1a), IL1A (gene 3552); assay: BSK_BE3C_IL1a: BioMAP Diversity Plus: BE3C Assay for Interleukin-1 alpha (IL1a) Biomarker Activity (AID 2283016); settings: primary human bronchial epithelial cells; actives raise or lower the signal
How it was run: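 BE3C primary human bronchial epithelium; cpd 24 h; IL-1a by ELISA; bidirectional fit vs DMSO; parallel SRB (0.1% SRB, 10% TCA fix, 560 nm) for cytotoxicity.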

[5] = read-out: Monocyte Chemoattractant Protein-1 (MCP1), CCL2 (gene 6347); assay: BSK_3C_MCP1: BioMAP Diversity Plus: 3C Assay for Monocyte Chemoattractant Protein-1 (MCP1) Biomarker Activity (AID 2283017); settings: primary human endothelial cells (HUVEC); actives raise or lower the signal
How it was run: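 Primary human umbilical vein endothelial cells (3C system) were exposed to test chemical for 24 h, after which MCP-1 was quantified by ELISA. Activity was fitted bidirectionally against DMSO as negative control and baseline.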

[6] = read-out: Monocyte Chemoattractant Protein-1 (MCP1), CCL2 (gene 6347); assay: BSK_4H_MCP1: BioMAP Diversity Plus: 4H Assay for Monocyte Chemoattractant Protein-1 (MCP1) Biomarker Activity (AID 2283018); settings: primary human endothelial cells (HUVEC); actives raise or lower the signal
How it was run: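 ELISA read-out of MCP-1 from human vascular endothelial primary cells taken at 24 hours after compound exposure. Activity was fitted in both directions relative to DMSO, which served as negative control.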

[7] = read-out: Human Leukocyte Antigen - DR isotype (HLADR), HLA-DRA (gene 3122); assay: BSK_3C_HLADR: BioMAP Diversity Plus: 3C Assay for Human Leukocyte Antigen - DR isotype (HLADR) Biomarker Activity (AID 2283019); settings: primary human endothelial cells (HUVEC); actives raise or lower the signal
How it was run: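 Primary human umbilical vein endothelial cells (3C system) were dosed with compound and cell-surface HLA-DR was quantified by ELISA at 24 h. Activity was fitted bidirectionally against DMSO as negative control and baseline.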

[8] = read-out: Monokine induced gamma interferon (MIG), CXCL9 (gene 4283); assay: BSK_3C_MIG: BioMAP Diversity Plus: 3C Assay for Monokine induced gamma interferon (MIG) Biomarker Activity (AID 2283021); settings: primary human endothelial cells (HUVEC); actives raise or lower the signal;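 as to AC50: MIG protein level measured by immunoassay in the treated endothelial cultures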
How it was run: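 Read-out is ELISA detection of MIG on human umbilical vein endothelial cells, taken 24 h after dosing. Gain or loss of signal was scored relative to DMSO controls using bidirectional curve fitting.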

[9] = BSK_3C_SRB: Viability Assessment in the BioMAP Diversity Plus: 3C Assay (AID 2283023); settings: primary human endothelial cells (HUVEC);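 also: fitted both ways against DMSO so a hit may be signal rise or drop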
How it was run: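 Primary human umbilical vein endothelial cells in the 3C system were read 24 h after compound dosing. Total protein was stained with 0.1% sulforhodamine B after 10% TCA fixation and read at 560 nm, with bidirectional fitting against DMSO as baseline.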

[10] = read-out: Matrix Metallopeptidase 1 (MMP1), MMP1 (gene 4312); assay: BSK_BE3C_MMP1: BioMAP Diversity Plus: BE3C Assay for Matrix Metallopeptidase 1 (MMP1) Biomarker Activity (AID 2283024); settings: primary human bronchial epithelial cells; actives raise or lower the signal
How it was run: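 Human bronchial epithelial cells (BE3C system) exposed to compound for 24 h; MMP1 then quantified by ELISA. Activity was fitted in both directions relative to DMSO.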

[11] = BSK_3C_Vis: BioMAP Diversity Plus: 3C Assay for Morphology Visualization (AID 2283025); settings: primary human endothelial cells (HUVEC);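 also: fitted both ways so gain or loss versus DMSO counts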;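 as to AC50: light microscopy image of cell morphology used as background control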
How it was run: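 Chemicals were added to primary human umbilical vein endothelium, cells were incubated 24 h, and morphology was then visualized by light microscopy. Gain or loss of signal was fitted bidirectionally relative to DMSO.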

[12] = read-out: Pselectin, SELP (gene 6403); assay: BSK_4H_Pselectin: BioMAP Diversity Plus: 4H Assay for Pselectin Biomarker Activity (AID 2283026); settings: primary human endothelial cells (HUVEC); actives raise or lower the signal
How it was run: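 ELISA read-out of P-selectin on human umbilical vein endothelium after 24 h of dosing. Values derive from bidirectional fitting relative to DMSO. Parallel SRB protein staining flagged overt cytotoxicity.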

[13] = read-out: Thrombomodulin, THBD (gene 7056); assay: BSK_3C_Thrombomodulin: BioMAP Diversity Plus: 3C Assay for Thrombomodulin Biomarker Activity (AID 2283029); settings: primary human endothelial cells (HUVEC); actives raise or lower the signal
How it was run: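 Read-out is ELISA of thrombomodulin on human umbilical vein endothelium 24 h after chemical dosing. Gain or loss of signal is scored relative to DMSO. Overt cytotoxicity is checked in parallel cultures by sulforhodamine B staining.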

[14] = read-out: Urokinase-type plasminogen activator receptor (uPAR), PLAUR (gene 5329); assay: BSK_4H_uPAR: BioMAP Diversity Plus: 4H Assay for Urokinase-type plasminogen activator receptor (uPAR) Biomarker Activity (AID 2283030); settings: primary human endothelial cells (HUVEC); actives raise or lower the signal
How it was run: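 Primary human umbilical vein endothelial cells were exposed to chemical for 24 h before cell-surface uPAR was quantified by ELISA. Activity was fitted bidirectionally against the DMSO negative control baseline.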

[15] = biological target: Retinoic acid receptor RXR-alpha (Homo sapiens) (UniProt P19793); assay: ATG_RXRa_TRANS: Attagene TRANS-FACTORIAL HepG2 Assay for human Retinoid X Receptor alpha (RXRa) (AID 2283012; active = hit-call score of the fitted dose curve at least 0.9, where 1 is the maximum)
Chain of Retinoic acid receptor RXR-alpha (Homo sapiens) (P19793 whole entry, looked up, the tested form may be a part): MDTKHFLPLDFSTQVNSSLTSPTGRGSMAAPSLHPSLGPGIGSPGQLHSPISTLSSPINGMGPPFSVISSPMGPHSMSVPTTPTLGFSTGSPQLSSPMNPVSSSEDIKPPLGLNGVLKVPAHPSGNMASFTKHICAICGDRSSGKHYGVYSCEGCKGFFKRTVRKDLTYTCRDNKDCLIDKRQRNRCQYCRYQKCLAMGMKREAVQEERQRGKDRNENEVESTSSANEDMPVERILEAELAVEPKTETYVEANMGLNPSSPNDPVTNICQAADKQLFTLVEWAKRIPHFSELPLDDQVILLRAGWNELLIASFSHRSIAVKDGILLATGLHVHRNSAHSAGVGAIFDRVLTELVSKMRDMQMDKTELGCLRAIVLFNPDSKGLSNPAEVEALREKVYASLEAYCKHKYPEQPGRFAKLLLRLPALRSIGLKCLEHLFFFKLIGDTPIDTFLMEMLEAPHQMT
How it was run: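 Transient transfection of human HepG2 with multiple GAL4-UAS reporter constructs; 24 h compound exposure; total RNA isolated, reverse-transcribed, PCR-amplified, 6-FAM labelled, HpaI-cut, resolved by capillary electrophoresis. Positive-direction fit versus DMSO.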

[16] = biological target: human Thyroid Receptor alpha (THRa1), THRA (gene 7067) (UniProt P10827); assay: ATG_THRa1_TRANS: Attagene TRANS-FACTORIAL HepG2 Assay for human Thyroid Receptor alpha (THRa1) (AID 2283014; active = hit-call score of the fitted dose curve at least 0.9, where 1 is the maximum)
Chain of human Thyroid Receptor alpha (THRa1), THRA (gene 7067) (P10827 whole entry, looked up, the tested form may be a part): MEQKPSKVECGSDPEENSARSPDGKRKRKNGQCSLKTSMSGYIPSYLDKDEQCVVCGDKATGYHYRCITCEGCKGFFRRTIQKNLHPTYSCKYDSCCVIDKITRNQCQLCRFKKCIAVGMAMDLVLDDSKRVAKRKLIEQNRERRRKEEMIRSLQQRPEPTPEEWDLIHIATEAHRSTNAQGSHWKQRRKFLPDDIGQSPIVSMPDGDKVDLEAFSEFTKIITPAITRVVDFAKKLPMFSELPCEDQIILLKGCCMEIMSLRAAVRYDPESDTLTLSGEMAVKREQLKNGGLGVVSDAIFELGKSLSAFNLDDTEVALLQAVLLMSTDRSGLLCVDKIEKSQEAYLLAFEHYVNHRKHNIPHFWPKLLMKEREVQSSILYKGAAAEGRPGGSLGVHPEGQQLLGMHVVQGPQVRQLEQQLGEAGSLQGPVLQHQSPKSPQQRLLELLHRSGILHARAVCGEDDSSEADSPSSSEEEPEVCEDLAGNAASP
How it was run: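 HepG2 cells transiently transfected with multiplexed GAL4-UAS reporter units for exogenous chimeric THRa1-Gal4; reporter mRNA measured 24 h after dosing by RT-PCR, 6-FAM labelling, HpaI digestion and capillary electrophoresis. Gain-of-signal fitted versus DMSO baseline.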

[17] = read-out: Interleukin-8 (IL8), CXCL8 (gene 3576); assay: BSK_3C_IL8: BioMAP Diversity Plus: 3C Assay for Interleukin-8 (IL8) Biomarker Activity (AID 2283020); settings: primary human endothelial cells (HUVEC); actives raise or lower the signal
How it was run: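 ELISA read-out of IL-8 from human umbilical vein endothelium, measured 24 h after chemical dosing. Activity is expressed relative to DMSO negative control, with both increases and decreases fitted.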

[18] = biological target: human Vitamin D Receptor (VDR), VDR (gene 7421) (UniProt P11473); assay: ATG_VDR_TRANS: Attagene TRANS-FACTORIAL HepG2 Assay for human Vitamin D Receptor (VDR) (AID 2283022; active = hit-call score of the fitted dose curve at least 0.9, where 1 is the maximum)
Chain of human Vitamin D Receptor (VDR), VDR (gene 7421) (P11473 whole entry, looked up, the tested form may be a part): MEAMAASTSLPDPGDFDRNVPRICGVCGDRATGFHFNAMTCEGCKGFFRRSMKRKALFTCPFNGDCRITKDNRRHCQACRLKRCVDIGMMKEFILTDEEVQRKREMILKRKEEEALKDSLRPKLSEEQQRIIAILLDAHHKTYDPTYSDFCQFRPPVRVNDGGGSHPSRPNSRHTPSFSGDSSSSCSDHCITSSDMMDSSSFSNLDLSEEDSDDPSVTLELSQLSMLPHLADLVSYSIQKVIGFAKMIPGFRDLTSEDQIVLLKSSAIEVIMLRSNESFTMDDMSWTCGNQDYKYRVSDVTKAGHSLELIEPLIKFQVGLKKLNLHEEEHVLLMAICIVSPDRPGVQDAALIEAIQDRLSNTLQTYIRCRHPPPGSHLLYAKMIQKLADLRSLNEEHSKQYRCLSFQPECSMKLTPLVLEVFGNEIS
How it was run: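 HepG2 cells were transiently transfected with multiple GAL4-UAS reporter units, so signal reflects exogenous chimeric receptor-Gal4 activity. After 24 h compound exposure, reporter mRNA was measured by RT-PCR, fluorescent labelling and capillary electrophoresis, fitted for gain of signal versus DMSO.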

[19] = BSK_BE3C_SRB: Viability Assessment in the BioMAP Diversity Plus: BE3C Assay (AID 2283028); settings: primary human bronchial epithelial cells
How it was run: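 Human primary bronchial epithelial cells were exposed to test chemicals for 24 h. Total protein in parallel cultures was then measured by staining with 0.1% sulforhodamine B after 10% TCA fixation, with absorbance read at 560 nm. Activity was fitted bidirectionally against DMSO.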

Measured: AC50

Chain of E-selectin (Homo sapiens) (P16581 whole entry, looked up): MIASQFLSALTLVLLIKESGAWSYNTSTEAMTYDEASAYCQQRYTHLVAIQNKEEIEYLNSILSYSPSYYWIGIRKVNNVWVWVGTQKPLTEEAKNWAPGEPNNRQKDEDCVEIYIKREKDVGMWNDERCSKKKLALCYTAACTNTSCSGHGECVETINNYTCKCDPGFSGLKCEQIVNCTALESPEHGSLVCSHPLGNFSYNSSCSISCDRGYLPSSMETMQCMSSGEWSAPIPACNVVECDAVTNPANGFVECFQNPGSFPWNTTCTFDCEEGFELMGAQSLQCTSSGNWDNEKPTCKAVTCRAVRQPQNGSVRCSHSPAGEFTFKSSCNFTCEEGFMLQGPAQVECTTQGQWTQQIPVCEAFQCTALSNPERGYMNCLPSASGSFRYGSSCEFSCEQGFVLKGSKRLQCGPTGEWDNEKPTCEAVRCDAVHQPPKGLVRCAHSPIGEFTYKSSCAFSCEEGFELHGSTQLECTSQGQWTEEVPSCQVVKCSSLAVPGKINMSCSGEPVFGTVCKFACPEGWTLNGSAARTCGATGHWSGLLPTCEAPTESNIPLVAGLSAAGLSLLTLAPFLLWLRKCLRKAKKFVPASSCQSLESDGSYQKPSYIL

CC(C)C(=O)OCC(C)(C)C(OC(=O)C(C)C)C(C)C (configuration not stated)
not listed: [15] | [16] | [17] | [18] | [19]
inactive: all other assays above

CCNc1nc(NC(C)C)nc(SC)n1
not listed: [1] | [19]
inactive: all other assays above

Sc1ccccc1
not listed: [15]
inactive: all other assays above

COS(=O)(=O)OC
not listed: [1] | [17]
inactive: all other assays above

Clc1ccc(C(c2ccccc2Cl)C(Cl)(Cl)Cl)cc1 (configuration not stated)
inactive: [15] | [16] | [4] | [18] | [10] | [19] | [13]
active: [3] 17.1 µM | [5] 11.4 µM | [6] 9.7 µM | [7] 10.2 µM | [17] 20.4 µM | [8] 21.5 µM | [9] 16.1 µM | [11] 26.4 µM | [12] 19.1 µM | [14] 21.2 µM

Oc1ccc(Cl)cc1Cl
not listed: [1] | [2] | [15] | [17] | [18]
inactive: all other assays above

CCOC(=O)C(O)(c1ccc(Cl)cc1)c1ccc(Cl)cc1
inactive: [15] | [2] | [16] | [4] | [13]
active: [3] 32 µM | [5] 31 µM | [6] 25.3 µM | [7] 31.3 µM | [8] 39.4 µM | [9] 34.5 µM | [10] 8.5 µM | [11] 37.3 µM | [12] 32.2 µM | [14] 31.3 µM
